# This is a sample that favours compounds with a hit; in the whole collection about 2.2% have one here.
# HTR5A inv ag: HTR5A inverse agonism, opioid heterodimer counter-screen. P47898. HTR5A cell line, luminescence. inhibition, % at 9.3 µM. actives 0.083% (n = 340,000). AID 504634; in the data active = inhibition mostly above about 23%, no sharp cut-off; inactive = mostly below about 18%;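 note: 0% = cells with DMSO and 100% = no-cell wells with DMSO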
# HTR2A ag: agonists of mouse serotonin 5-HT2A receptor (HTR2A). P35363. CHO-K1 mHTR2A beta-arrestin complementation, luminescence; percent of 30 µM serotonin response. activation, % at 7.6 µM. actives 0.66% (n = 360,000);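 active = activation above a run cutoff, the mean activation of all tested compounds plus 3 SD, cut at about 14% in these data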;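 note: 0% = plate median of compound wells and 100% = 30 µM serotonin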
# HTR5A ag: HTR5A agonism, opioid heterodimer counter-screen; HTR5A agonist assay, luminescence, cell-based; activation, % at 9.3 µM; actives 0.61% (n = 340,000); in the data active = activation mostly above about 9.5%, no sharp cut-off; inactive = mostly below about 7.6%;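 note: 0% = cells with vehicle only and 100% = reference agonist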
# sPLA2-III inh: Inhibits HGIII-sPLA2 liposome hydrolysis, primary screen; Q9NZ20; QFRET BODIPY PC-A2 liposome hydrolysis, fluorescence; inhibition, % at 12.2 µM; actives 0.56% (n = 370,000); AID 743126;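 active = inhibition above mean plus 3 SD of compounds lying within the high and low control bounds, cut at about 19% in these data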;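 note: 0% = median of test compound wells and 100% = no enzyme DMSO wells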
# Target sequence (Q9NZ20 whole entry, looked up): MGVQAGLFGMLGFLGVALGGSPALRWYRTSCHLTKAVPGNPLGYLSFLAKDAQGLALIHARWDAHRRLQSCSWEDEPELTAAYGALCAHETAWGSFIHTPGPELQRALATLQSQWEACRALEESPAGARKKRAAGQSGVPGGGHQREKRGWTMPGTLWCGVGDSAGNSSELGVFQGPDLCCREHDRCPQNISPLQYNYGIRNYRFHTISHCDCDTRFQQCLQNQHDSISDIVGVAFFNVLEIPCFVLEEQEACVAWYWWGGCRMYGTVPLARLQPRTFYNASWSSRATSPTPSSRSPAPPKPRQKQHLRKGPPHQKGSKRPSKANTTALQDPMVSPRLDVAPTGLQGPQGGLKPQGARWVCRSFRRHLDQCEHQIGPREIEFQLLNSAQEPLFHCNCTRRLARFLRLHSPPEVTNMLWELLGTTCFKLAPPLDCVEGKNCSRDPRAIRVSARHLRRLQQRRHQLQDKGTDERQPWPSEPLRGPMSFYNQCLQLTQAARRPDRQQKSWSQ
# MOR-DOR ag: agonists of human mu-delta opioid receptor heterodimerization. cells, OPRM1-OPRD1 heterodimerization, luminescence. activation, % at 9.3 µM. actives 0.3% (n = 340,000); in the data active = activation above about 18%;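 note: 0% = vehicle-treated cells and 100% = reference agonist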
# OPRM1-OPRD1 inv: inverse agonists of human mu-delta opioid receptor heterodimerization | P35372+P41143 | cell-based MOR-DOR heterodimer luminescence, inverse agonism | inhibition, % at 9.3 µM | actives 0.21% (n = 340,000) | AID 504357; in the data active = inhibition above about 22%, passing the limit was not always enough;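 note: 0% = cells with DMSO and 100% = wells without cells with DMSO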
# OPRM1 ag: OPRM1 agonism in mouse HTR2A counterscreen. shares compounds with HTR2A ag. activation, % at 9.3 µM. actives 5.3% (n = 2,300). U2OS OPRM1 beta-arrestin PathHunter, luminescence; DMSO 0%, DAMGO 9.3 µM 100%;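 active = mean activation above the mean of DMSO-only wells plus 3 SD, cut at about 0.5% in these data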
# HTR2A ag conf: confirmation of mouse HTR2A serotonin receptor agonists. actives 19% (n = 2,300). activation, % at 7.6 µM. CHO-K1 PathHunter beta-arrestin recruitment, luminescence; DMSO 0%, 30 µM serotonin 100%. shares compounds with HTR2A ag;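 active = mean activation across triplicates above the hit threshold derived in the original primary screen, cut at about 15% in these data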
# An asterisk follows results filed as active; nt = not tested or not shown.
SMILES,HTR5A inv ag,HTR2A ag,HTR5A ag,sPLA2-III inh,MOR-DOR ag,OPRM1-OPRD1 inv,OPRM1 ag,HTR2A ag conf
CCc1cccc(NC(=O)Cn2cc3c(n2)CCCC3)c1,11.6,-1.6,-4.2,-0.5,-1.8,9.4,nt,nt
COc1cccc(N2CCN(C(=O)c3ccc(=O)oc3)CC2C)c1 (stereo not given),-7.2,21.5*,2.0,2.8,1.1,-5.7,-0.5,4.0
CCOc1ccc(-n2c(SCC(=O)Nc3ccc(S(=O)(=O)Nc4cc(C)nc(C)n4)cc3)nnc2-c2ccco2)cc1,nt,nt,nt,-35.5,nt,nt,nt,nt
CN(C)S(=O)(=O)c1cccc(NC(=S)NC(=O)c2ccco2)c1,24.7,9.9,-9.5,8.5,-2.2,14.8,nt,nt
C#CCN1CC(N(C)CCOC(=O)c2cc(C)cc(C)c2)CS1(=O)=O (stereo not given),nt,nt,nt,1.4,nt,nt,nt,nt
C/C(=N/NC(=O)CNC(=O)COc1ccccc1)c1ccc(Cl)cc1,1.7,15.7*,-0.5,-1.6,-1.1,5.5,-0.7,-6.2
COC(=O)c1cc(-c2ccc(Br)cc2)n[nH]1,-10.6,-2.4,3.8,-6.8,0.4,-2.3,nt,nt
CCCCN(C)C(=O)c1sc(=O)n(Cc2cc(Cl)ccc2OC)c1C,nt,17.0*,nt,11.5,nt,nt,-0.5,-6.2
c1ccc(-c2cc(-c3nnc4sc(Cc5cccs5)nn34)[nH]n2)cc1,nt,nt,nt,-41.9,nt,nt,nt,nt
Cc1cc(=O)oc2c(C)c(OC(C)C(=O)NCCCN3CCOCC3)ccc12 (stereo not given),2.3,16.3*,1.0,-3.5,-2.5,13.0,-0.4,-4.3
C#CCN1CC(N(C)CCOC(=O)c2occ3ccccc23)CS1(=O)=O (stereo not given),nt,nt,nt,3.4,nt,nt,nt,nt
CCC(OC(=O)c1nsc(Cl)c1Cl)C(=O)NCc1cccs1 (stereo not given),-18.3,26.9*,0.0,-2.3,-3.2,19.5,-0.6,-2.6
O=C(NCc1ccccc1)[C@@H]1CCCN1C(=O)[C@H]1CCCN1C(=O)c1ccc(F)cc1F,nt,nt,nt,0.0,nt,nt,nt,nt
O=C(O)/C=C\C(=O)Nc1ccc(N2CCN(c3cccc(Cl)c3)CC2)cc1,-6.6,16.8*,2.5,9.6,7.5,-43.7,-0.7,-5.0
C=CCNC(=O)/C(C#N)=C/c1c(N2CCN(c3cccc(Cl)c3)CC2)nc2c(C)cccn2c1=O,-4.3,19.9*,1.1,7.7,-4.9,22.0,-0.7,6.0
O=[N+]([O-])c1ccc(CN2CCN(c3ncccn3)CC2)cc1,0.7,12.3,-0.2,7.3,-0.1,0.6,nt,nt
Cc1ccc(N2CCN(C(=O)C3CCCN(c4ncnc5c4nc4n5CCCCC4)C3)CC2)c(C)c1 (stereo not given),-2.3,14.8*,-1.9,5.6,0.6,-2.9,-0.7,-3.7
CN(CC(=O)Nc1ccc(F)cc1)C(=O)CN1C(=O)NC2(CCCC2)C1=O,-10.4,19.9*,6.8,8.0,-2.0,9.8,-0.6,-4.4
Cc1ccc(OCC(=O)OCC(=O)NC2CCCC2)cc1C,-16.8,15.1*,6.1,3.3,-2.5,10.2,-0.2,3.5
O=C1[C@H](Oc2ccccc2)[C@@H](c2ccccc2)N1c1ccncc1,-34.3,18.3*,9.4*,-7.6,-3.7,18.2,-0.3,-8.1
Cc1cc(C)nc(NS(=O)(=O)c2ccccc2)n1,-16.5,6.3,6.3,4.2,1.6,-10.2,nt,nt
O=C(CCN1CCN(c2ccccc2F)CC1)Nc1ccc2c(c1)OCO2,6.0,17.6*,-1.2,-3.2,-0.7,4.1,-0.3,59.4*
CN(C)S(=O)(=O)NC(=O)C1=C(N2CCCC2)COC1=O,-5.5,23.0*,3.9,8.6,-2.1,11.6,-0.6,-4.1
O=C(O)C1CCCCC1C(=O)NCCc1cccc(Cl)c1 (stereo not given),-18.2,34.6*,6.6,2.2,-1.6,6.9,-0.4,-0.8
COc1ccc(-c2nc3n(c2C)CCC3)cc1,3.4,23.1*,-1.3,2.6,-1.6,7.7,-0.3,15.4*
SMILES,HTR5A inv ag,HTR2A ag,HTR5A ag,sPLA2-III inh,MOR-DOR ag,OPRM1-OPRD1 inv,OPRM1 ag,HTR2A ag conf
CNC(=O)C1(C)Cc2c(-c3ccc(NC(C)=O)cc3)ccnc2O1 (stereo not given),nt,2.3,nt,-0.2,nt,nt,nt,nt
CCN(C(=O)CSc1n[nH]c(N)n1)C1CCCCC1,-4.7,16.8*,-0.5,3.7,-0.2,1.0,-0.7,-4.7
COC(=O)c1cc2c(C)nn(C)c2s1,-3.9,23.2*,-1.3,4.9,-2.0,10.6,-0.6,-4.5
CC1(Cc2cc(Cl)ccc2C(F)(F)F)C(=O)Nc2cc(C(F)(F)F)ccc21 (stereo not given),nt,14.9*,nt,-7.1,nt,nt,0.5,1.7
Nc1ccc(-c2nc3ccc(N)cc3o2)cc1,3.4,-5.6,-1.1,7.2,-0.3,1.8,nt,nt
CC(C)(C)OC(=O)NCc1cc(F)ccc1/C=C/S(=O)(=O)NCc1ccccc1,nt,nt,nt,-8.0,nt,nt,nt,nt
CC(C)NC(=O)N(C)C[C@H]1Oc2cc(C#Cc3ccc(F)cc3)ccc2S(=O)(=O)N([C@H](C)CO)C[C@H]1C,nt,41.1*,nt,-16.5,nt,nt,-0.7,23.8*
O=C1C(Cc2ccccc2)Nc2ncnc(N3CCCCC3)c2N1Cc1ccc(Cl)cc1 (stereo not given),3.1,-0.2,-1.1,nt,1.7,-9.9,nt,nt
COC(=O)[C@]12C[C@H](CC(=O)NCCc3ccccc3OC)C(=O)N(Cc3ccc(Cl)cc3Cl)C1=C[C@H](COCc1ccccc1)O[C@@H]2C,nt,nt,nt,-9.2,nt,nt,nt,nt
O=C(NCC1(c2ccccc2)CCCC1)c1ccccc1,21.0,1.7,1.9,-1.2,-0.5,3.9,nt,nt
CCc1ccc(S(=O)(=O)Nc2ccncc2)cc1,-3.6,15.4*,1.0,-36.4,-3.3,15.3,-0.5,-3.4
O=C(CCCN1CCN(c2ccccc2)CC1)c1ccc(F)cc1,nt,-7.1,nt,-4.9,nt,nt,nt,nt
CC(C(=O)O)c1ccc(C(=O)c2cccs2)cc1 (stereo not given),9.7,18.2*,-2.7,4.5,-1.4,7.4,-0.5,49.5*
Cc1cccc(NC(=O)CSc2nnc(-c3ccc(S(=O)(=O)N4CCOCC4)cc3)n2C)c1,1.2,28.9*,-0.5,3.8,-3.3,17.3,0.8*,0.5
c1ccc(Cc2nnc(Sc3ccccc3)c3ccccc23)cc1,-23.0,26.2*,-0.5,-6.7,3.3,-17.8,-0.4,8.8
CCN(CC)S(=O)(=O)c1ccc(OC)c(NC(=O)COc2ccc3c(C)cc(=O)oc3c2)c1,-16.4,-6.5,2.2,8.8,-1.9,9.5,nt,nt
COC(=O)CC(NS(=O)(=O)c1cccs1)c1ccc2c(c1)OCO2 (stereo not given),-12.7,4.9,-5.7,5.1,-5.5,17.9,nt,nt
COc1ccc(C(=O)NNC(=S)NC(=O)/C=C/c2cccs2)cc1,-3.0,-1.2,1.1,0.3,-2.2,12.6,nt,nt
